# Data as given in PubChem BioAssay (Tox21).
# Results filed as inconclusive are left out. Unmarked numbers belong to inactive results. Calls come from the whole dose curve; as a rule, active = well fitted activation curve with a large enough effect in the signal ratio in the repeat runs (not every such curve was filed as active); inconclusive = weak or mixed curves; inactive = flat fitted curve, though single readings scatter; the % refers to the signal ratio.
# Assay: p53 small molecule agonists, cell-based qHTS assay (AID 1963582)
# Conditions: HCT-116 p53RE-bla reporter, beta-lactamase FRET ratio, 16 h; series mostly up to 66 µM; activation: at the top concentration
# From the text: National Center for Advancing Translational Sciences [NCATS]
# Division of Preclinical Innovation [DPI]
# U.S. Environmental Protection Agency [EPA]
# National Institutes of Environmental Health Sciences [NIEHS]
# National Toxicology Program [NTP]
# U.S. Food and Drug Administration [FDA]
# p53, a tumor suppressor protein, is activated following cellular insult, including DNA damage and other cellular stresses. The activation of p53 regulates cell fate by inducing DNA repair, cell cycle arrest, apoptosis, or cellular senescence. The activation of p53, therefore, is a good indicator of DNA damage and other cellular stresses. […] The activation of the reporter gene under culture conditions can be detected by fluorescence intensity. This cell line was used to screen the Tox21 10K compound library in a 1536-well plate format and to identify agonists that activate the p53 signaling pathway.
# Tox21 Assay Protocol Summary:
# The p53RE-bla cells were dispensed at 4,000 cells/5 ul/well in 1536-well black wall/clear bottom plates using a Multidrop dispenser. After the assay plates were incubated at a 37 C/5% CO2 incubator for 5 hours, 23 nL of compounds dissolved in DMSO, positive controls or DMSO only was transferred to the assay plate by a pin tool. The plates were incubated at 37 C for 16 hours. After 1 uL of LiveBLAzerTM B/G FRET substrate was added using a Flying Reagent Dispenser, the plates were incubated at room temperature for 2 hours, and fluorescence intensity was measured by an Envision plate reader.
# % is set by controls: 0 for no effect and ±100 for the full control effect.
row,SMILES,activation
1,C1COC(NC(C2CC2)C2CC2)=N1,-0.0882% [at 30.3 µM]
2,CCOC(=O)CC#N,0.124%
3,C[C@@H](CN1CC(=O)NC(=O)C1)N1CC(=O)NC(=O)C1,13.7% [at 30.3 µM]
4,CCCCCCCCCCCC,2.44%
5,C=CC/C=C/C/C=C/C/C=C/C,-2.82%
6,C=C(C)C(=O)OC1CC(C)CC(C)(C)C1 (stereo not given),-0.395%
7,NCC[C@H](O)C(=O)N[C@@H]1C[C@H](N)[C@@H](O[C@H]2O[C@H](CN)[C@@H](O)[C@H](O)[C@H]2O)[C@H](O)[C@H]1O[C@H]1O[C@H](CO)[C@@H](O)[C@H](N)[C@H]1O,0.378% [at 0.249 µM]
8,CC1(c2ccccc2)OC(C(=O)O)=CC1=O (stereo not given),-0.0252% [at 30.3 µM]
9,COC(=O)CCCCC(CCSS/C(CCO)=C(\C)N(C=O)Cc1cnc(C)nc1N)SC(C)=O (stereo not given),0.596% [at 30.3 µM]
10,CCCCC(=O)O[C@]1(C(=O)CO)CC[C@H]2[C@@H]3CCC4=CC(=O)CC[C@]4(C)[C@H]3[C@@H](O)C[C@@]21C,-6.74% [at 30.3 µM]
11,CC(CC(C)(C)C)CC(C)(C)CC(C)(C)C (stereo not given),-0.884% [at 30.3 µM]
12,C=COCC1CCC(CO)CC1 (stereo not given),-1.41%
13,CCCCCCCCCCCC(=O)N(CC)CC,-1.36%
14,O=C(O)c1ccccc1NCCc1ccccc1,-0.501% [at 30.3 µM]
15,O=C(CN1CCN(Cc2ccc3c(c2)OCO3)CC1)N1c2ccccc2Sc2ccccc21,-0.123% [at 30.3 µM]
16,CC(=O)N/N=C/c1ccc([N+](=O)[O-])o1,2.25% [at 30.3 µM]
17,CC1=CCC2C(C1)C2(C)C (stereo not given),-2.95%
18,CC(CCl)OC(C)CCl (stereo not given),0.462%
19,CCC(C)N(C)C(=O)c1cc2ccccc2c(-c2ccccc2Cl)n1 (stereo not given),-3.23% [at 30.3 µM]
20,CC(C)(Sc1cc(C(C)(C)C)c(O)c(C(C)(C)C)c1)Sc1cc(C(C)(C)C)c(O)c(C(C)(C)C)c1,0.0411% [at 30.3 µM]

row,SMILES,activation
1,COc1cc(C(=O)NC2CCCNC2)cc(OC)c1OC (stereo not given),2.54% [at 30.3 µM]
2,CS(=O)(=O)c1ccc([C@@H](C[C@H]2CCC(=O)C2)C(=O)Nc2cnccn2)cc1Cl,-0.28%
3,CCn1cc(C(=O)O)c(=O)c2cc(F)c(N3CCN(C)CC3)cc21,-0.0544% [at 13.5 µM]
4,CCCCCCCC[Si](OCC)(OCC)OCC,-0.806%
5,CCCCOc1ccc(C(=O)CCN2CCCCC2)cc1,0.0574% [at 30.3 µM]
6,O=C(O)c1cc(C(=O)O)c(C(=O)O)cc1C(=O)O,-2.71%
7,CC(=O)NCCCCCC(=O)O,-2.9% [at 30.3 µM]
8,NCCS,1.41% [at 30.3 µM]
9,CC(=O)OCC(=O)[C@@]1(O)CCC2C3CCC4=CC(=O)CC[C@]4(C)C3[C@@H](O)C[C@@]21C (stereo not given in full),-0.537% [at 30.3 µM]
10,C=CC(=O)OCCOCCOCC,-0.881%
11,C=CC(=O)OCCOC(=O)CCC(=O)O,-1.96%
12,CCOC(=O)COc1cc(-n2ncc(C(F)(F)F)c(C)c2=O)c(F)cc1Cl,0%
13,Cc1c(N=C=O)cccc1N=C=O,0.78%
14,NC(=O)NS(=O)(=O)c1ccc(N)cc1,0.658% [at 30.3 µM]
15,CC(C)(O)c1coc(S(=O)(=O)NC(=O)Nc2c3c(cc4c2CCC4)CCC3)c1,-0.933%
16,COc1cc(C(=O)NS(=O)(=O)c2ccccc2C)ccc1Cc1cn(C)c2ccc(NC(=O)OC3CCCC3)cc12,6.04% [at 30.3 µM]
17,CCOCCOCCOC(C)=O,0.543%
18,Nc1cc(S(=O)(=O)O)ccc1O,-5.75%
19,O=C(O)CCC(=O)c1ccc(-c2ccccc2)cc1,0.185% [at 30.3 µM]
20,CCN(CC)C(=O)N(CC)CC,3.95%
